Results: paper PMC4336329 (PLoS ONE, 2015)
In all, about 310,000 compounds went through this assay and about 14,000 (4.5%) showed an effect of 50% or more. The effect is printed as a negative number. This is one part of a sample in which strong results are shown more often than they occur.

Each compound was assayed against human ether-à-go-go-related gene (hERG) potassium channel (human, UniProt Q12809) (assay: primary screen, population patch clamp on CHO cells stably expressing hERG; higher = less effect of the substance).
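Note: peak tail current of the secondary pulse compared with the same well before compound.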

Sequence of human ether-à-go-go-related gene (hERG) potassium channel (Q12809 whole entry, looked up): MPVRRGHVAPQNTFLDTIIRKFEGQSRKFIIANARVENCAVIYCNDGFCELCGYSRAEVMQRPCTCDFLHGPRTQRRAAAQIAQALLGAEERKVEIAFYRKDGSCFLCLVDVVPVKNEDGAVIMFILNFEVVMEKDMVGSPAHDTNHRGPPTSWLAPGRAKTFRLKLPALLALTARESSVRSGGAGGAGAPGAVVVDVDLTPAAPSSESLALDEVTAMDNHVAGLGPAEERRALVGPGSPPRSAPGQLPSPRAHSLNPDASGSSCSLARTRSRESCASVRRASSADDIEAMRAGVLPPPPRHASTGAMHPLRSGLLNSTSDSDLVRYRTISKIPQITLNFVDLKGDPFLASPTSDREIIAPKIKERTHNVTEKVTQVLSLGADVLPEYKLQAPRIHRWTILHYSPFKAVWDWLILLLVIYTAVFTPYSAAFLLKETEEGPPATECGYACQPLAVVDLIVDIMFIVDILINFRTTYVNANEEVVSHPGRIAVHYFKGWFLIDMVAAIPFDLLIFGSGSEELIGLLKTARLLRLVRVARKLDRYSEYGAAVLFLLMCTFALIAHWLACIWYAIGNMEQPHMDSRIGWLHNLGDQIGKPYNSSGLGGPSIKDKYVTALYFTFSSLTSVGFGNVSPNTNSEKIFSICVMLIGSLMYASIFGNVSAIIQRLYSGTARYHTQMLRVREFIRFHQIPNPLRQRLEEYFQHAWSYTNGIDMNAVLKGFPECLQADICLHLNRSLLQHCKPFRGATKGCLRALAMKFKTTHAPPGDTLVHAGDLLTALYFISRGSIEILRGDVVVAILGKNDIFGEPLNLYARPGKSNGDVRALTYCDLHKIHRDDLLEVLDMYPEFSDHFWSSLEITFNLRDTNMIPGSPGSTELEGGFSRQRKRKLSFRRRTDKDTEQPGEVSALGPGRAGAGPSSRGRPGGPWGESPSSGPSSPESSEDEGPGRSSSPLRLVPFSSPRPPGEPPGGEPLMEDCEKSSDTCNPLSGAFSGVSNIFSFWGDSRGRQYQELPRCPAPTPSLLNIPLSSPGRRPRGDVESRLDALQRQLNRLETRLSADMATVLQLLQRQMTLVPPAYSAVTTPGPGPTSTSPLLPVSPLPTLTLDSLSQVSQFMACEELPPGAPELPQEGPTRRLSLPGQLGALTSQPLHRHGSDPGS

| SMILES | hERG current change (%, negative = inhibition) at 10uM [%] |
| --- | --- |
| COc1ccc(O[C@H]2C=C[C@@H](c3ccccc3)O[C@@H]2CO/N=C/C[C@@H]2C=C[C@H](OC(C)=O)[C@@H](COC(C)=O)O2)cc1 | -9.17 |
| CCSc1nnc(-c2cccnc2)n1Cc1ccco1 | -7.73 |
| CCN(c1ccccc1)S(=O)(=O)c1ccc(Cl)c(C(=O)N(CC2CCCO2)C2CCS(=O)(=O)C2)c1 (centres unmarked) | -5.04 |
| COc1ccc(N)cc1NC(=O)CN1CCCC1 | 19.3 |
| O=C(NCc1ccc2c(c1)OCO2)c1nn(-c2ccccc2)c(=O)c2ccccc12 | -35.1 |
| O=C(NCc1cccs1)C1CCN(S(=O)(=O)c2ccc(Cl)cc2)CC1 | 4.41 |
| CN1CCN(c2ccc(NC(=O)c3ccc(Cl)cc3)cn2)CC1 | -53.1 |
| O=C(CCCN1C(=O)CSc2ncccc21)N1CCN(c2cccc(C(F)(F)F)c2)CC1 | -56.5 |
| CC(Sc1nc(N)cc(=O)[nH]1)C(=O)Nc1sc2c(c1C#N)CCCC2 (centres unmarked) | 1.55 |
| COc1ccc(N2CCN(C(=O)Cn3cnc4c3c(=O)n(C)c(=O)n4C)CC2)cc1 | 5.48 |
| Cc1cc(O)c2c(CN3CCN(Cc4ccccc4)CC3)cc(=O)oc2c1 | -13.1 |
| N#Cc1ccc(CN2CCN(C(=O)c3cc(Cl)c4c(c3)OCCO4)CC2)cc1 | -67.7 |
| Cc1ccccc1NC(=O)Cc1nnc(N)s1 | 11.3 |
| COc1ccc(C(CCN)c2ccc3c(c2)OCO3)cc1 (centres unmarked) | 1.93 |
| O=C(CCN1CCN(S(=O)(=O)c2ccc(Br)cc2)CC1)Nc1ccccc1F | -31.2 |
| CN1C(=O)C(CC(=O)O)S/C1=N\N=C\c1ccc(O)cc1O (centres unmarked) | 6.03 |
| C(=N\Nc1nc(N2CCOCC2)nc(N2CCOCC2)n1)/c1ccco1 | 30.2 |
| CC(C)(C)NC(=O)CCN(/N=C/c1ccccc1F)C1=NS(=O)(=O)c2ccccc21 | 15.7 |
| CC(/C=N/NC(=O)c1ccc(Cn2cc([N+](=O)[O-])cn2)o1)=C\c1ccccc1 | -5.3 |
| O=C(c1ccc([N+](=O)[O-])cc1)N1CCN(c2ncccn2)CC1 | -77.8 |

| SMILES | hERG current change (%, negative = inhibition) at 10uM [%] |
| --- | --- |
| Cc1ccc2[nH]c3c(=O)n(CCCN4CCN(C)CC4)cnc3c2c1 | -37 |
| COc1ccc2c(c1OC)C(=O)OC2Nc1nc(-c2ccccc2)cs1 (centres unmarked) | 8.12 |
| COc1cc(/C=C/CO)cc(OC)c1OC/C=C(\C)CCC=C(C)C | 1.34 |
| COC(C(=O)N/N=C(\C)CC(=O)Nc1ccc(Cl)cc1C)c1ccccc1 (centres unmarked) | -10.5 |
| CCOC(=O)C1=C(C)N(C)C(=S)NC1c1cc(OC)ccc1OC (centres unmarked) | 3.73 |
| C=CCOC(=O)C1=C[C@@H](c2csc3ccccc23)[C@H](CCCO)[C@@H](OCC)O1 | -27.7 |
| Cc1cc(C(=O)CN2C(=O)NC3(CCCCC3)C2=O)c(C)n1-c1ccc2c(c1)OCO2 | -56.4 |
| O=C(CN(Cc1ccccc1)C(=O)c1csnn1)NCc1ccccc1 | 8.5 |
| CCC(=O)NC(c1ccc(OC)cc1)c1c(O)ccc2ccccc12 (centres unmarked) | 3.82 |
| CN1CCN(c2nc3c(c(=O)[nH]c(=O)n3C)n2CCCSc2nnnn2-c2ccccc2)CC1 | -51.2 |
| CCOC(=O)c1ccc(N=Nc2c(C)c(C#N)c(O)[nH]c2=O)cc1 | 1.91 |
| CCN(CC)CCOC(=O)c1ccc2c(c1)OCCO2.Cl | -11.4 |
| Cc1cccc(C)c1NC(=O)C(NC=O)c1ccccc1 (centres unmarked) | -64.1 |
| CCN(CC(=O)Nc1ccc(NC(C)=O)cc1)C(=O)C1CCCC1 | -13.9 |
| COCC(=O)N1CCC(n2nccc2NC(=O)c2ccccc2OC)CC1 | -1.85 |
| NC(=O)[C@H]1CC2(CC(c3cccc(NC(=O)COc4ccc(Cl)cc4)c3)=NO2)CN1C(=O)c1ccc(Cl)cc1 (some centres unmarked) | -9.96 |
| Cc1ccc(NC(=Nc2ccc(Br)cc2)N2CCOCC2)cc1C | -63.8 |
| CCOC(=O)c1cn2nc(Oc3ccc(C)cc3)ccc2n1 | 1.97 |
| NNC(=O)Cn1nc(Cc2ccccc2)n(N)c1=O | 8.22 |
| CCCn1c2ccccc2c2cnn(CC(=O)NCCN(CC)CC)c(=O)c21 | -66.6 |

| SMILES | hERG current change (%, negative = inhibition) at 10uM [%] |
| --- | --- |
| Cc1cccn2c(=O)c(/C=C(\C#N)C(=O)NCc3ccco3)c(N3CCOCC3)nc12 | -50.9 |
| Cc1cc(C(=O)N2CCc3ccccc3C2)n[nH]1 | 5.11 |
| Cc1ccc(Cl)cc1N1CCN(CC(O)COCc2ccco2)CC1.O=C(O)C(=O)O (centres unmarked) | -73.1 |
| Cc1nonc1OCCN1CCN(c2ccc([N+](=O)[O-])cc2)CC1 | -98.3 |
| CC1CCCN(C(=O)CCc2ccccc2)C1 (centres unmarked) | -5.7 |
| CCCn1c2ccccc2c2cnn(CC(=O)OC)c(=O)c21 | -0.361 |
| Cl.O=C(CN1C2=NCCCN2c2ccccc21)c1ccc(Cl)cc1Cl | -79.6 |
| c1cc(-c2nnc3n2CCC3)[nH]n1 | 12.5 |
| Cc1ccccc1-c1nc(CN2CCC(C(=O)NC3CCN(Cc4ccccc4)CC3)CC2)c(C)o1 | -43 |
| Cc1oc(-c2cccc(Cl)c2)nc1CN1CCC(C(=O)NC2CC2)CC1 | 16.2 |
| COc1cccc(C(=O)N2CCN(C3CCC(c4ccccc4)CC3)CC2)c1OC.O=C(O)C(=O)O (centres unmarked) | -10.1 |
| O=c1[nH]c(CN2CCNCC2)nc2ccccc12 | -23.4 |
| C/C(N)=C(/C#N)C(=O)CSc1nc2cc(Cl)ccc2c(=O)n1Cc1ccco1 | 16.8 |
| N=C1C(c2ccccc2)=C(O)CN1Cc1ccco1 | 6.39 |
| O=C(Nc1ccc(N2CCOCC2)c(Cl)c1)c1cc(F)c(F)cc1Cl | -20.9 |
| Cc1cccc(C)c1-n1c(SCC(=O)N2CC(=O)Nc3ccccc32)nc2ccccc2c1=O | -0.373 |
| O=C(N/N=C/c1c(F)c(F)c(F)c(F)c1F)c1cc(-c2ccccc2)nc2ccccc12 | 6.92 |
| COc1ccc(OC)c(CN2CCCC(CO)C2)c1 (centres unmarked) | 0.935 |
| Cc1cnn(Cc2cccnc2)c1N | 8.46 |
